# In the library only some 3.5% were active in any assay of this set; here they are far more common.
# FBA Mtb inh – Mtb FBA enzyme inhibitors, primary screen, biochemical, fluorescence, strain H37Rv; AID 588726, 2011; Fructose-bisphosphate aldolase (Mycobacterium tuberculosis (strain ATCC 25618 / H37Rv)), …; inhibition, % at 1 µM; 2.3% of 360,000 active; purified M. tuberculosis FBA, fluorescence read-out; in the data active = inhibition above about 27%;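 note: 0% = vehicle and 100% = reference inhibitor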
# GDH-TPI counter – GDH-TPI coupling enzyme inhibitors, primary screen, artefact control for M. tuberculosis FBA inhibitor project, biochemical, absorbance, full deck | AID 588335, 2011 | GDH-TPI coupled enzyme counterscreen, NADH absorbance | 1.2% of 360,000 active | inhibition, % at 4.8 µM; in the data active = inhibition above about 30%;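 note: 0% = DMSO wells and 100% = wells lacking the enzyme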
# Mtb UGM inh – M. tuberculosis UGM enzyme inhibitors, primary screen, biochemical, fluorescence polarization, single point; purified UGM, fluorescence polarization probe displacement; inhibition, % at 10 µM; AID 504406, 2011; 0.06% of 320,000 active; in the data active = inhibition above about 10%, passing the limit was not always enough
# Target sequence (P9WIQ1 whole entry, looked up): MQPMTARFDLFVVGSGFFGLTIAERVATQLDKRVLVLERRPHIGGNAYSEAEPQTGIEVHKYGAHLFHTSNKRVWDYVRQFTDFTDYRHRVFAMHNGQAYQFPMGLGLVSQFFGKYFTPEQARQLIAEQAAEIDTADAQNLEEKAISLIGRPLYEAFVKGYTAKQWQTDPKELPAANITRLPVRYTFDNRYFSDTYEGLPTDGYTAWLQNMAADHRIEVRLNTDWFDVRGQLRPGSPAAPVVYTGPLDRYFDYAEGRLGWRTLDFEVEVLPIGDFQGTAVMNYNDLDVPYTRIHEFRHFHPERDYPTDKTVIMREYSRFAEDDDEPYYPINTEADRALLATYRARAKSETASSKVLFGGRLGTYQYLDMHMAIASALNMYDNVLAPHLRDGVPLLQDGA
# Rv3671c inh – Rv3671c serine protease inhibitors, primary screen, biochemical, fluorescence polarization, M. tuberculosis H37Rv; inhibition, % at 5.96 µM; 0.048% of 320,000 active; P9WHR9; AID 2606, 2010; in the data active = inhibition above about 38%;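 note: extracellular domain of Rv3671c used as enzyme; 0% = enzyme with DMSO and 100% = no enzyme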
# Numbers without * were called inactive; x = no result given; + = active, no number.
SMILES,FBA Mtb inh,GDH-TPI counter,Mtb UGM inh,Rv3671c inh
CC1=CC=CC2=NC(=O)CC(C)(C(=O)N(CC(=O)NC(C)C)C3CCCC3)N12 (centres undefined),128*,15,0,-4
CCCCN(C=O)c1c(CC)nc2ccc(C(=O)NCc3cccs3)cn12,3,10,x,x
CCOC(=O)C1CCCN(C(=O)Cn2nc(C)n3c(cc4c(OC)cccc43)c2=O)C1 (centres undefined),193*,9,-1,2
COc1ccc(C(=O)CC(c2ccccc2)S(=O)(=O)c2ccc(C)cc2)cc1 (centres undefined),x,x,-1,-3
CC(OC(=O)Cc1c(F)cccc1Cl)C(=O)NC1(C#N)CCCCC1 (centres undefined),2,-1,3,5
Cc1cccc(NC(=O)N2CCCC2C(=O)Nc2ccccc2)c1 (centres undefined),1,-4,0,-3
O=C(N/N=C/c1cccc(F)c1)c1c(O)c2ccccc2[nH]c1=O,-2,2,-2,4
O=C1NC(=S)N/C1=C\c1ccccc1OCc1ccc(C(=O)O)cc1,0,42*,-1,-2
CCc1c(C)nc2ncnn2c1Nc1ccc(C(C)=O)cc1,2,40*,-1,-1
Cc1nc2ccc(C(=O)N(C)Cc3ccco3)cn2c1N(C)CC1CCCCC1,-1,8,x,x
O=C1CCCC2=C1C(c1ccc3c(c1)OCO3)c1c([nH]n(-c3ccccc3)c1=O)N2 (centres undefined),-4,37*,1,-7
CCOC(=O)c1cnn2c(C(F)(F)F)cc(-c3ccccc3)nc12,15,15,1,-10
CC(=O)OC[C@H]1O[C@@H](Oc2cc3ccc(=O)oc3cc2OC(C)=O)[C@H](OC(C)=O)[C@@H](OC(C)=O)[C@@H]1OC(C)=O,+,11,x,x
CC1(C)OC(c2ccccc2)=C/C(=C\C=N\NC(=O)c2ccncc2)O1,-2,33*,0,17
CC1=CC2=NC(=O)CC(C)(C(=O)N(CC(=O)NC(C)(C)C)C3CCCC3)N2C=C1 (centres undefined),9,2,-1,-6
CCOC(=O)N/N=C/c1cc(OC)c(O)c(OC)c1,4,16,-3,-12
CN(C)C1(CNC(=O)C2CCC(=O)N(CCc3ccc(Cl)cc3)C2)CCCCC1 (centres undefined),-1,-2,-1,4
COc1ccc2c(c1)c(C(=O)N/N=C/c1ccc(O)c(O)c1)c(C)n2C,-5,44*,-1,5
COc1ccc(CNC(=O)c2c(C)cc(=O)oc2C)cc1,0,9,-1,13
Cc1cc(N(CCCl)CCCl)ccc1C=NNC(=O)Cc1cc(=O)oc2cc(O)ccc12,169*,59*,x,x
Cc1cc(C)c2c(n1)nn1c(NCCOCCO)cc(C)nc21,+,1,1,-10
O=[N+]([O-])c1ccc(Cl)cc1NCC1CCCO1 (centres undefined),-6,13,3,-4
CCN1C(=O)/C(=C\N(C)C)NC1=S,-4,34*,-1,-5
CC/C(=N/N=C(/CC)c1ccc(O)cc1)c1ccc(O)cc1,-1,10,2,5
Cc1ccc(OCC(=O)Nc2ccc(C(=O)Nc3ccccc3C(=O)O)cc2)cc1C,1,6,x,x
SMILES,FBA Mtb inh,GDH-TPI counter,Mtb UGM inh,Rv3671c inh
Cc1c(CC(=O)NC(C)C)c(=O)oc2cc3c(cc12)CCC(C)(C)O3,+,22,-1,-6
Cc1cc(-c2ccc3ccccc3c2)n2ncnc2n1,14,2,-5,-1
CNc1cncc(-c2ccc(O)cc2)n1,131*,23,x,x
CN(C(=O)c1cccc(NC(=O)Cc2ccc(NC(=O)C3CCN(C(=O)C4CC4)CC3)cc2)c1)C1CCCC1,2,-5,x,x
Cc1cc(OCC(=O)NCc2cccnc2)c2c(C)c(Cc3ccccc3)c(=O)oc2c1,12,0,-1,-10
CN(C)c1oc(-c2cccs2)nc1C#N,+,30,0,8
COc1cccc(C(=O)Nc2nnc(S(=O)(=O)Nc3cccc(C)c3)s2)c1,6,37*,5,-16
CC(=O)Nc1cc(-c2cccc(C(=O)NCCN(C)C)c2)cn2c(-c3ccccc3)cnc12,2,8,x,x
CCCCn1c(-c2cccs2)nc2nc3ccccc3nc21,+,23,0,4
O=c1cc[nH]c2c(Cl)cccc12,3,16,0,-4
CN(C)c1ccc(C(=O)Nc2ccc(S(=O)(=O)Nc3nccs3)cc2)cc1,4,38*,1,-46
COc1ccc2oc(=O)c(C(=O)NC3CCCCCC3)cc2c1,10,17,1,-2
Cc1ccccc1C(=O)N(C)[C@H]1C[C@H]2c3[nH]c4ccccc4c3CCN2C(=O)[C@H]1[C@H](C)O,7,-5,x,x
Cc1nn(-c2ccccc2)c(C)c1N,0,-8,1,-4
COc1ccc(-c2nc(C#N)c(N3CCC(C)CC3)o2)cc1,115*,4,0,5
Cc1cc(C(=O)O)ccc1-c1ccc(CO)o1,161*,6,1,6
N#CC(C(=S)Nc1ccccc1)c1nc2ccccc2[nH]1 (centres undefined),-1,62*,-1,5
Nc1nccnc1C(=O)OCC(=O)N1CCN(S(=O)(=O)c2ccc(Cl)cc2)CC1,148*,8,x,6
CC[C@H](NC(=O)CC[C@H]1O[C@@H](n2cnc3c(NC(=O)c4ccccc4)ncnc32)[C@H](O)[C@@H]1O)c1ccccc1,-1,x,x,x
Cc1ccc(NC(=S)C2=C(O)c3ccccc3N(C)S2(=O)=O)cc1,-7,38*,2,6
CCN(C(=O)COC(=O)c1ccccc1NCc1ccco1)c1c(N)n(Cc2ccccc2)c(=O)[nH]c1=O,142*,-4,x,x
COc1ccc(S(=O)(=O)Nc2ccc3c(c2)CC(=O)N([C@@H](C)CO)C[C@H](C)[C@@H](CN(C)S(=O)(=O)c2ccc(F)cc2)O3)cc1,0,-10,2,-1
S=c1[nH]nc(Cn2cnc3ccccc32)n1-c1ccccc1,-5,-10,1,1
CN(C)CCCn1c(N)c(S(=O)(=O)c2ccccc2)c2nc3ccccc3nc21,113*,20,1,-1
Cc1cc(=O)oc2c3c(cc(OCC(=O)NC(C)C)c12)OC(C)(C)CC3,+,15,4,x
SMILES,FBA Mtb inh,GDH-TPI counter,Mtb UGM inh,Rv3671c inh
COc1ccc(CCNC(=O)COC(=O)c2ccc(C)s2)cc1,2,-3,-2,-6
C=CCN(C(=O)CCC(=O)Nc1cc(C)on1)C(C(=O)NC1CCCC1)c1ccc(OC)cc1OC (centres undefined),-2,-1,-6,4
CC1CCCCN1C(=O)c1ccc(Br)o1 (centres undefined),-2,-2,4,-7
c1cncc(CNCc2ccco2)c1,0,-9,0,x
COCCN(C(=O)C1=COCCO1)c1c(N)n(CC(C)C)c(=O)[nH]c1=O,0,-4,-1,-5
O=C(N/N=C\C=C\c1ccc2c(c1)OCO2)C1COc2cc3ccccc3cc2O1 (centres undefined),0,49*,0,3
Cc1ccccc1CNC(=O)CCC(=O)N1CCOc2ccc(Cl)cc21,-2,11,1,-7
CC12CCC(C(=O)OC3CCCCC3)(OC1=O)C2(C)C (centres undefined),3,1,2,0
O=C(c1cnc2sccn2c1=O)N1CCCc2ccccc21,0,32*,-2,-3

# Screening results as filed in PubChem.
